Test results published in PMC8769072, “Proteome‐scale mapping of binding sites in the unstructured regions of the human proteome” (Molecular Systems Biology, 2022).

Sequence of TLN1 309-401, Q9Y490 (Q9Y490 309-401): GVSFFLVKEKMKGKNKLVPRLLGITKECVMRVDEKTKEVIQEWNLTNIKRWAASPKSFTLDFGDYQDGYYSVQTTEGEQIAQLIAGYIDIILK
Sequence of SIN3A 295-383, Q96ST3 (Q96ST3 295-383): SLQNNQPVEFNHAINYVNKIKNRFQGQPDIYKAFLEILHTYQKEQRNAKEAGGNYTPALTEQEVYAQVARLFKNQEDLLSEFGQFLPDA
Sequence of TNKS 174-649, O95271 (O95271 174-649): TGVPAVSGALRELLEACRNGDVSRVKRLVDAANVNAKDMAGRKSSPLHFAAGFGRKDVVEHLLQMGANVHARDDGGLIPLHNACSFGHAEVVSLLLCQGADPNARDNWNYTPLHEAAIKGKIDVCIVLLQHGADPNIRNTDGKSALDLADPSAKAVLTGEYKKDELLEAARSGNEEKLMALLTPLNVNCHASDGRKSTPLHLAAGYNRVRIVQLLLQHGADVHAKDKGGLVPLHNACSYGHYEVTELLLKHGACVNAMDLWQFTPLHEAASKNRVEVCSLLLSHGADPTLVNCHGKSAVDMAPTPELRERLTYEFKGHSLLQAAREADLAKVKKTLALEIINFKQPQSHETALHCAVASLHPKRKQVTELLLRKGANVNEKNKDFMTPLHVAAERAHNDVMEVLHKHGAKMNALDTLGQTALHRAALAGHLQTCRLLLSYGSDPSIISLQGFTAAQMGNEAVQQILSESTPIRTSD
Sequence of SUMO1 1-101, P63165 (P63165 whole entry): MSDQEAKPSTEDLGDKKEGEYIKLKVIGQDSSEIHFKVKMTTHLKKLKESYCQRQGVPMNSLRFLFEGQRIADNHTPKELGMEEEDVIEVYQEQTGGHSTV

REAPEGMASSLGALNL [CACNA1S, Q13698]
selected by phage display (TNKS 174-649, O95271): confidence 4 (active)

MAFSELLDLVGGLGRF [SLC22A12, Q96S37]
selected by phage display (SIN3A 295-383, Q96ST3): confidence 2 (active)

EPWLDRVIQGSSTSSS [DIP2A, Q14689]
selected by phage display (TNKS 174-649, O95271): confidence 3 (active)

DDDDVVFIESIQPPSI [ZMYM5, Q9UJ78]
selected by phage display (SUMO1 1-101, P63165): confidence 3 (active)

SPAEVVDLTLDEDSRR [C18orf25, Q96B23]
selected by phage display (SUMO1 1-101, P63165): confidence 4 (active)

EERPEVLGQRSTDVVD [STK36, Q9NRP7]
selected by phage display (TNKS 174-649, O95271): confidence 2 (active)

DYVLTYNYEGRGSPAG [DSC3, Q14574]
selected by phage display (TNKS 174-649, O95271): confidence 2 (active)

LFLPRTEADGKSYVKY [ENDOG, Q14249]
selected by phage display (TNKS 174-649, O95271): confidence 4 (active)

LDMHTVTREEGEGMET [GCC2, Q8IWJ2]
selected by phage display (TNKS 174-649, O95271): confidence 3 (active)

RQEALGAEHNSSALLP [AKAP13, Q12802]
selected by phage display (TNKS 174-649, O95271): confidence 3 (active)

QERLIPLGHASKSAPM [ERRFI1, Q9UJM3]
selected by phage display (TNKS 174-649, O95271): confidence 2 (active)

AQVLSQRLEAEGLSTL [LENG9, Q96B70]
selected by phage display (TNKS 174-649, O95271): confidence 2 (active)

EEEDDVVFVSSKPGSP [TTF2, Q9UNY4]
selected by phage display (SUMO1 1-101, P63165): confidence 2 (active)

VPGLGGPGESRHEPLG [HOXA13, P31271]
selected by phage display (TNKS 174-649, O95271): confidence 2 (active)

DLIFTDSKLYIPLEYR [TPTE, P56180]
selected by phage display (TLN1 309-401, Q9Y490): confidence 4 (active)

SVLQPGIAMETRGLAD [CNGA3, Q16281]
selected by phage display (TNKS 174-649, O95271): confidence 2 (active)

LWEDLLHAAEAHSSAT [PHTF2, Q8N3S3]
selected by phage display (SIN3A 295-383, Q96ST3): confidence 2 (active)

RTESIRWLIPGQEQEH [TXNDC15, Q96J42]
selected by phage display (TNKS 174-649, O95271): confidence 3 (active)

AEVVDLTVDEDEPTVV [RNF111, Q6ZNA4]
selected by phage display (SUMO1 1-101, P63165): confidence 2 (active)

ERSSGDGEELERLTKP [SLC35A5, Q9BS91]
selected by phage display (TNKS 174-649, O95271): confidence 3 (active)

GGLDGPRLAIPGMDGG [PAN3, Q58A45]
selected by phage display (TNKS 174-649, O95271): confidence 3 (active)

GGRTPAARDSIVREVI [MTHFD1L, Q6UB35]
selected by phage display (TNKS 174-649, O95271): confidence 2 (active)

PGSLREDPLGEAQPQI [INPP5K, Q9BT40]
selected by phage display (TNKS 174-649, O95271): confidence 4 (active)

DELRMEPLGLEGLNML [CRTC2, Q53ET0]
selected by phage display (TNKS 174-649, O95271): confidence 3 (active)

GLYPIIWQYPNGTHAY [JMJD1C, Q15652]
selected by phage display (TLN1 309-401, Q9Y490): confidence 2 (active)

GDWLTMLREASDEIVA [WWC2, Q6AWC2]
selected by phage display (SIN3A 295-383, Q96ST3): confidence 2 (active)

SQSDDGPIMWVRPGEQ [RSBN1, Q5VWQ0]
selected by phage display (TLN1 309-401, Q9Y490): confidence 2 (active)

AQQALERTPGDGLATM [THAP4, Q8WY91]
selected by phage display (TNKS 174-649, O95271): confidence 3 (active)

DDDEPIFVGEISSSKP [ZNF280D, Q6N043]
selected by phage display (SUMO1 1-101, P63165): confidence 2 (active)

GIQYIDLSSDSEDVVS [SMARCAD1, Q9H4L7]
selected by phage display (SUMO1 1-101, P63165): confidence 4 (active)

RGLVDGGEAVEARLRD [CGN, Q9P2M7]
selected by phage display (TNKS 174-649, O95271): confidence 3 (active)

QTIERMGSGVERMGPA
selected by phage display (TNKS 174-649, O95271): confidence 3 (active)

VEVIDLTIESSSDEED [PIAS3, Q9Y6X2]
selected by phage display (SUMO1 1-101, P63165): confidence 4 (active)

LPPAEAVRWAPVGAVA [RUNDC1, Q96C34]
selected by phage display (TNKS 174-649, O95271): confidence 4 (active)

AVVWIDSTLHQPMFLL [OR52W1, Q6IF63]
selected by phage display (TLN1 309-401, Q9Y490): confidence 2 (active)

DIRGLAAGSAETLPAN [PPFIA1, Q13136]
selected by phage display (TNKS 174-649, O95271): confidence 2 (active)

WTFSPLTETEMQITAV [PRUNE2, Q8WUY3]
selected by phage display (TLN1 309-401, Q9Y490): confidence 2 (active)

QWVTSPLHSPTLKDAH [ARHGAP31, Q2M1Z3]
selected by phage display (TLN1 309-401, Q9Y490): confidence 4 (active)

DGVARTPPVGMSGQVA [KIF26A, Q9ULI4]
selected by phage display (TNKS 174-649, O95271): confidence 3 (active)

AGGDLAGLLEALSDMG [NFKB2, Q00653]
selected by phage display (SIN3A 295-383, Q96ST3): confidence 2 (active)

VTSSPIRGAGDGMETE [BLZF1, Q9H2G9]
selected by phage display (TNKS 174-649, O95271): confidence 2 (active)

LSTGYLQIAERREPIG [DTNBP1, Q96EV8]
selected by phage display (TNKS 174-649, O95271): confidence 4 (active)

SLIERGAAAGSEDAVK [SPTAN1, Q13813]
selected by phage display (TNKS 174-649, O95271): confidence 2 (active)

SVERMGSGIERMGPLG
selected by phage display (TNKS 174-649, O95271): confidence 4 (active)

QYVTREPPEGSLLDVD [FAM83H, Q6ZRV2]
selected by phage display (TNKS 174-649, O95271): confidence 2 (active)

DEIVDLTAESLEPVVV [RNF4, P78317]
selected by phage display (SUMO1 1-101, P63165): confidence 2 (active)

AHLWFDNQIFVADTSE [ATP12A, P54707]
selected by phage display (TLN1 309-401, Q9Y490): confidence 3 (active)

EDLKWLWYENRIYVLG [NEMP2, A6NFY4]
selected by phage display (TLN1 309-401, Q9Y490): confidence 2 (active)

ALENRVAVLENQNKTL [CREB1, P16220]
selected by phage display (SUMO1 1-101, P63165): confidence 2 (active)

EEESMFFSNPLFLASP [PSD4, Q8NDX1]
selected by phage display (TLN1 309-401, Q9Y490): confidence 2 (active)

IGRISAEGGEQVERVV [APOL2, Q9BQE5]
selected by phage display (TNKS 174-649, O95271): confidence 3 (active)

TTGGGWVISRIFDSGY [FMO1, Q01740]
selected by phage display (TLN1 309-401, Q9Y490): confidence 4 (active)

PGADVVDLTLDSSSSS [PIAS4, Q8N2W9]
selected by phage display (SUMO1 1-101, P63165): confidence 2 (active)

QGLLHEAGSTDDRIVV [SPNS1, Q9H2V7]
selected by phage display (TNKS 174-649, O95271): confidence 2 (active)

ALPSTWIENKLYGMSD [RET, P07949]
selected by phage display (TLN1 309-401, Q9Y490): confidence 4 (active)

SPQFVGNLRESPLGQE [CCNH, P51946]
selected by phage display (TNKS 174-649, O95271): confidence 2 (active)

TLNERLAAEGQAIDGA [WDR37, Q9Y2I8]
selected by phage display (TNKS 174-649, O95271): confidence 3 (active)

RVVDGAEMALPGLATQ [KIF26B, Q2KJY2]
selected by phage display (TNKS 174-649, O95271): confidence 2 (active)

HGDGEVRQPPVGIAVA [BAHCC1, Q9P281]
selected by phage display (TNKS 174-649, O95271): confidence 2 (active)

GGGPDRLEPEMVRMVV [NAB2, Q15742]
selected by phage display (TNKS 174-649, O95271): confidence 2 (active)

IEALLEAGQARDAQDV [RRBP1, Q9P2E9]
selected by phage display (SIN3A 295-383, Q96ST3): confidence 2 (active)

SGTAGAALLALLAALA [EGFR, P00533]
selected by phage display (SIN3A 295-383, Q96ST3): confidence 2 (active)
